Source: the supplement of paper PMC12645437, “Orthogonal IMiD-Degron Pairs Induce Selective Protein Degradation in Cells” (ACS Chemical Biology, 2025)
Whole data set: some 8,300 sequences, median “log2 fold change of degron read counts, EGFP-low vs EGFP+ sorted cells (limma voom), compound-induced degradation” near -1.1, cut for the highest 2% near 3.2. The list comes from a sample in which the highest values are over-represented; it also holds similar and randomly drawn sequences.

T1: CRBN, Q96SW2
T1 chain: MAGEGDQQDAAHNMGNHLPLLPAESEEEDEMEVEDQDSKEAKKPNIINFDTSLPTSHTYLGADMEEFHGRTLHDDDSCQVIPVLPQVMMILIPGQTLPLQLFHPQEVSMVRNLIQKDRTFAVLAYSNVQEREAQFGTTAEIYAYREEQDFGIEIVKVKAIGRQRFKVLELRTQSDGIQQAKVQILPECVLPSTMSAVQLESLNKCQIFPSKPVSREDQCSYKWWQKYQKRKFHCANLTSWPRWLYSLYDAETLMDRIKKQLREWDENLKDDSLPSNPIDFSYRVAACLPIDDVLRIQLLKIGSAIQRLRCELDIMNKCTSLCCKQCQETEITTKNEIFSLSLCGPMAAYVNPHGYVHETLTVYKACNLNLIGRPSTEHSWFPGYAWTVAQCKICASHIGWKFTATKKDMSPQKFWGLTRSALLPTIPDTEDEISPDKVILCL


Biological target: T1, CRBN, Q96SW2
Experiment: log2 fold change of degron read counts, EGFP-low vs EGFP+ sorted cells (limma voom), compound-induced degradation; higher = more compound-induced degradation of the degron-EGFP fusion; degrons are variants of IKZF1/3 zinc finger 2; compound dose not given here
Conditions: Jurkat, 18 h
[1] = compound: compound 19 (5-tert-butyl-thalidomide)
[2] = compound: compound 22 (5-morpholino-thalidomide)
[3] = compound: compound 33 (diphenyl IMiD analogue)
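Note: pooled lentiviral library of zinc finger degron-EGFP fusions in mCherry-positive Jurkat cells, FACS-sorted after compound exposure, with degron abundance counted by next-generation sequencing.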

Row | Sequence | log2 fold change of degron read counts [1] | log2 fold change of degron read counts [2] | log2 fold change of degron read counts [3] | log2 fold change of degron read counts (compound: thalidomide)
1 | FKCNICGATFTQKGNLLRHIKL [46F_47K_49N_50I_52G_53A_54T_55F_67L_, Q9UKT9] | -2.19 | -2.52 | -3.31 | -1.21
2 | FACDICGAGFTQKGNLLRHIKL [46F_47A_49D_50I_52G_53A_54G_55F_67L_, Q9UKT9] | 2.54 | 0.463 | -0.84 | -1.45
3 | FECPICGRFFTQKGNLLRHIKL [46F_47E_49P_50I_52G_53R_54F_55F_67L_, Q9UKT9] | -1.85 | -1.84 | -0.566 | 0.632
4 | FFCEICGHTFTQKGNLLRHIKL [46F_47F_49E_50I_52G_53H_54T_55F_67L_, Q9UKT9] | -2.85 | -2.26 | -2.37 | -2.09
5 | FYCEQCGALFTQKGNLLRHIKL [46F_47Y_49E_50Q_52G_53A_54L_55F_67L_, Q9UKT9] | -0.0809 | 0.128 | -0.131 | -1.75
6 | FYCPICGRAFTQKGNLLRHIKL [46F_47Y_49P_50I_52G_53R_54A_55F_67L_, Q9UKT9] | -3.1 | -2.69 | -2.69 | -3.4
7 | FHCPQCGATFTQKGNLLRHIKL [46F_47H_49P_50Q_52G_53A_54T_55F_67L_, Q9UKT9] | -1.34 | -1.81 | 0.0255 | -1.77
8 | FRCDVCGAEFTQKGNLLRHIKL [46F_47R_49D_50V_52G_53A_54E_55F_67L_, Q9UKT9] | -2.43 | -1.82 | 0.12 | -1.26
9 | FMCDVCGATFTQKGNLLRHIKL [46F_47M_49D_50V_52G_53A_54T_55F_67L_, Q9UKT9] | -2.12 | -2.03 | 0.562 | -1.29
10 | FICPICGALFTQKGNLLRHIKL [46F_47I_49P_50I_52G_53A_54L_55F_67L_, Q9UKT9] | -1.19 | 0.987 | 1.39 | 1.34
11 | LWCPICGFACTQKGNLLRHIKL [46L_47W_49P_50I_52G_53F_54A_55C_67L_, Q9UKT9] | 2.95 | 3.32 | 2.72 | 1.84
12 | LRCPICGFGCTQKGNLLRHIKL [46L_47R_49P_50I_52G_53F_54G_55C_67L_, Q9UKT9] | 2.74 | 2.14 | 2.33 | 2.47
13 | LICPICGFACTQKGNLLRHIKL [46L_47I_49P_50I_52G_53F_54A_55C_67L_, Q9UKT9] | 0.747 | 2.69 | 1.82 | 2.87
14 | LQCPICGFACTQKGNLLRHIKL [46L_47Q_49P_50I_52G_53F_54A_55C_67L_, Q9UKT9] | 2.66 | 2.96 | 2.47 | 3.55
15 | LYCPICGFGCTQKGNLLRHIKL [46L_47Y_49P_50I_52G_53F_54G_55C_67L_, Q9UKT9] | 3.31 | 2.96 | 2.48 | 1.46
16 | LMCPICGFACTQKGNLLRHIKL [46L_47M_49P_50I_52G_53F_54A_55C_67L_, Q9UKT9] | 1.55 | 2.48 | 2.86 | 2.97
17 | LFCPICGFGCTQKGNLLRHIKL [46L_47F_49P_50I_52G_53F_54G_55C_67L_, Q9UKT9] | 3.06 | 2.74 | 2.03 | 1.48
18 | LGCPICGFACTQKGNLLRHIKL [46L_47G_49P_50I_52G_53F_54A_55C_67L_, Q9UKT9] | 3.1 | 2.1 | 1.7 | 1.09
19 | LLCPICGFACTQKGNLLRHIKL [46L_47L_49P_50I_52G_53F_54A_55C_67L_, Q9UKT9] | 0.701 | 0.253 | 1.48 | 1.92

Row | Sequence | log2 fold change of degron read counts [1] | log2 fold change of degron read counts [2] | log2 fold change of degron read counts [3] | log2 fold change of degron read counts (compound: thalidomide)
20 | FHCEICGRHFTQKGNLLRHIKL [46F_47H_49E_50I_52G_53R_54H_55F_67L_, Q9UKT9] | -0.861 | -2.23 | -1.35 | -1.95
21 | FVCNQCGACFTQKGNLLRHIKL [46F_47V_49N_50Q_52G_53A_54C_55F_67L_, Q9UKT9] | -2.19 | -2.11 | -0.29 | -1.14
22 | LNCPICGFECTQKGNLLRHIKL [46L_47N_49P_50I_52G_53F_54E_55C_67L_, Q9UKT9] | 1.07 | -0.0323 | 0.322 | 1
23 | FWCEQCGARFTQKGNLLRHIKL [46F_47W_49E_50Q_52G_53A_54R_55F_67L_, Q9UKT9] | 1.69 | 3.12 | 0.0332 | -0.593
24 | FMCPICGRPFTQKGNLLRHIKL [46F_47M_49P_50I_52G_53R_54P_55F_67L_, Q9UKT9] | 0.216 | 0.55 | 1.39 | 0.856
25 | FSCEICGREFTQKGNLLRHIKL [46F_47S_49E_50I_52G_53R_54E_55F_67L_, Q9UKT9] | -2.51 | -2.86 | -1.9 | -2.01
26 | FACDQCGASFTQKGNLLRHIKL [46F_47A_49D_50Q_52G_53A_54S_55F_67L_, Q9UKT9] | -0.53 | -1.83 | -2.25 | -3.41
27 | FMCEVCGATFTQKGNLLRHIKL [46F_47M_49E_50V_52G_53A_54T_55F_67L_, Q9UKT9] | -1.56 | -0.319 | 2.09 | 0.937
28 | FDCEVCGATFTQKGNLLRHIKL [46F_47D_49E_50V_52G_53A_54T_55F_67L_, Q9UKT9] | 0.941 | -0.571 | -0.022 | 0.317
29 | FCCEVCGATFTQKGNLLRHIKL [46F_47C_49E_50V_52G_53A_54T_55F_67L_, Q9UKT9] | 1.77 | 2.12 | 2.55 | 2.46
30 | FGCEVCGATFTQKGNLLRHIKL [46F_47G_49E_50V_52G_53A_54T_55F_67L_, Q9UKT9] | 3.09 | 2.54 | 0.976 | 0.784
31 | FACEVCGATFTQKGNLLRHIKL [46F_47A_49E_50V_52G_53A_54T_55F_67L_, Q9UKT9] | 3.32 | 2.03 | 0.449 | -0.11
32 | FWCEVCGATFTQKGNLLRHIKL [46F_47W_49E_50V_52G_53A_54T_55F_67L_, Q9UKT9] | 2.75 | 3.75 | 1.87 | 0.335
33 | FSCEVCGATFTQKGNLLRHIKL [46F_47S_49E_50V_52G_53A_54T_55F_67L_, Q9UKT9] | 2.73 | 2.4 | 1.63 | 1.3
34 | FYCEVCGATFTQKGNLLRHIKL [46F_47Y_49E_50V_52G_53A_54T_55F_67L_, Q9UKT9] | 3.1 | 4.14 | 2.47 | 1.12
35 | FKCEVCGATFTQKGNLLRHIKL [46F_47K_49E_50V_52G_53A_54T_55F_67L_, Q9UKT9] | -1.63 | -3.47 | -2.68 | -1.11
36 | FRCEVCGATFTQKGNLLRHIKL [46F_47R_49E_50V_52G_53A_54T_55F_67L_, Q9UKT9] | -0.885 | -1.05 | 1.42 | 1.06
37 | FNCEVCGATFTQKGNLLRHIKL [46F_47N_49E_50V_52G_53A_54T_55F_67L_, Q9UKT9] | 1.35 | 0.0506 | 0.168 | -0.31
38 | FQCEVCGATFTQKGNLLRHIKL [46F_47Q_49E_50V_52G_53A_54T_55F_67L_, Q9UKT9] | 0.152 | 2.64 | 2.01 | 3.74
